Results taken from PubChem BioAssay (NCI).
This is part of a sample that, as a whole, favours compounds with a hit. Of some 83,000 tested, about 20% had one in any assay.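 Method: cells in 96-well plates; compound added at one concentration; 48 h incubation; percent growth measured; values under 10 scored active.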 Values without a mark were called inactive. Active and inactive are the calls of the source.

System: HL-60(TB) leukemia
Test: NCI-60 one-dose screen, 48 h (100 = growth as untreated, 0 = no growth, -100 = all killed)
Settings: 10 µM unless noted

Row | SMILES | growth
1 | Cc1cc(N/N=C/c2nc(-c3ccccc3)oc2C)c2cc(Cl)ccc2n1 | -37.4% (active)
2 | COc1c(C(NC(=O)c2ccccc2)c2sccc2C)cc(Cl)c2cccnc12 (stereo unspecified) | 96.1%
3 | O=C1/C(=C/c2cccc(Br)c2)COc2ccc(O)c(O)c21 | -15.3% (active)
4 | Cn1c(=O)c2c(nc(Cl)n2CCl)n(C)c1=O | 45.7%
5 | CCCCCCCC1(C)NC(=O)NC1=O (stereo unspecified) | 100%
6 | COc1cc(/C=C/c2cc(O)c(C(C)=O)c(O)c2)cc2c1O[C@]1(C)CC[C@@H](O)C(C)(C)[C@H]1C2 | 28.1%
7 | COc1ccc(CN2CCc3c(Cl)nc(N)nc3C2=O)c(OC)c1 | 12.3% [100 µM]
8 | CCN(CC)C(=S)SSC(=S)N(CC)CC | 73.7%
9 | N#Cc1cccc(C2C3=C(COC3=O)N(CCO)c3cc4c(cc32)OCO4)c1 (stereo unspecified) | -32.1% (active)
10 | O=C1NC2(Nc3ccccc31)C(=O)Nc1c(Cl)cc(Cl)cc12 (stereo unspecified) | 106%
11 | O=S(=O)(NCCCNc1nccc(-c2c(-c3ccccc3)nc3occn23)n1)c1ccc(Cl)cc1 | 101%
12 | O=C(CCN1CCCCC1)c1ccc2ccccc2c1 | 112%
13 | O=C(Nc1nc2ccc(F)cc2s1)c1cccnc1Nc1ccc(Cl)cc1Cl | 26.5%
14 | Nc1cc2nc3ccccc3oc-2cc1=O | 16.2%
15 | CCN(CC)CCOC(=O)N1c2ccccc2Sc2ccccc21 | 88.1%
16 | C=CCOc1ccc(/C(Cl)=N/N=C(\Cl)c2cc(OC)c(OC)c(OC)c2)cc1 | 39.6%
